Reference: PubChem BioAssay AID504904 (The Scripps Research Institute Molecular Screening Center, 2011)
The list shows a part of the results. Unmarked numbers belong to inactive results. Activity calls are given as the source filed them. No stated cut-off is given here; in the data, active means activation above about 18%; inactive means the rest.

Target: Mu-type opioid receptor (Homo sapiens) + Delta-type opioid receptor (Homo sapiens) (UniProt P35372+P41143)
Assay: agonists of MOR-DOR heterodimerization, confirmation, cell-based, luminescence (AID 504904);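 further: 0% = vehicle-treated cells and 100% = reference agonist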
Conditions: cells, luminescence complementation, at 9.3 µM, stronger effect = higher value

Mu-type opioid receptor (Homo sapiens) + Delta-type opioid receptor (Homo sapiens), sequence (P35372 whole entry, looked up): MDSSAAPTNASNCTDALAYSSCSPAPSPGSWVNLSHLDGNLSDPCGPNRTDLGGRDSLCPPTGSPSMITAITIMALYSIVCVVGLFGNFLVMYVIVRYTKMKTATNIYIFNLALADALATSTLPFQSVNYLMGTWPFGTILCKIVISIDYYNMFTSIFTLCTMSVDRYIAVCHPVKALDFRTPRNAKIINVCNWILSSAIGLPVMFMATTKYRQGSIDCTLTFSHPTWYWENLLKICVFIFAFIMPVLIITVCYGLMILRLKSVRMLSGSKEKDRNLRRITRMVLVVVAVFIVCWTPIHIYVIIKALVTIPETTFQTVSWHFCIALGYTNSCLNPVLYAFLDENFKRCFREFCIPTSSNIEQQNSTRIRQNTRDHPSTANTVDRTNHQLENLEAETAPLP
Mu-type opioid receptor (Homo sapiens) + Delta-type opioid receptor (Homo sapiens), sequence (P41143 whole entry, looked up): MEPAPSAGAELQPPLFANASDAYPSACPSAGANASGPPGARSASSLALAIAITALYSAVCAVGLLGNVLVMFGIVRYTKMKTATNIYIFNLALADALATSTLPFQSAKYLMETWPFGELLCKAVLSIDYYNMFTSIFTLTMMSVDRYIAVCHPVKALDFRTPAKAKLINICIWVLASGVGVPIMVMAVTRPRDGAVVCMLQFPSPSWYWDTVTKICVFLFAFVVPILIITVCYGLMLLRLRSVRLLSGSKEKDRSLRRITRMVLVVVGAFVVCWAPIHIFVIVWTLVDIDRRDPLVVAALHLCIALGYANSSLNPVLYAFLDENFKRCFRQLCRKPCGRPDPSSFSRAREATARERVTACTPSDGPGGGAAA

| SMILES | activation |
| --- | --- |
| COc1ccc(C2Nc3ccccc3C(=O)N2c2ccc(F)cc2)cc1Cn1nnc2ccccc21 (stereo not given) | 0.83% |
| CN(C)C(CNC(=O)c1cc2ccccc2o1)c1ccccc1 (stereo not given) | 1.4% |
| CN1C(CC(=O)Nc2ccc(Br)cc2)c2ccccc2CC1(C)C (stereo not given) | 89.7% (active) |
| CCNS(=O)(=O)c1ccc(NC(=O)Nc2cccc(OC)c2)cc1 | 3.23% |
| Cc1ccc(-n2c(SCC(=O)NCCC3=CCCCC3)nc3n[nH]c(C)c3c2=N)cc1Cl | 2.44% |
